Where a name gives a salt, the structure may show the parent alone. ± gives the standard deviation of the averaged measurements.
Tested on: E. coli TESEC Mtb Alr
Experiment: growth (OD600 after 10 h); higher = more growth (less inhibition)
Settings: arabinose 10000 nM; compound 0.1 mM; raw OD600 reference: median of DMSO wells 0.264, cell-free background 0.041
Procedure: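 TESEC Mtb Alr E. coli, or the Alr+ wild-type control, in 384-well plates with Prestwick library compounds at 0.1 mM and 1% DMSO, across arabinose induction levels of 1E3 to 1E7 nM. Growth is read as OD600 after 10 h at 37 °C in triplicate biological replicates.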

Point of comparison: Cc1ccnc2c1NC(=O)c1cccnc1N2C1CC1 [Nevirapine], growth 0.254 ± 0.0046. Against it:
- NS(=O)(=O)c1cc2c(cc1Cl)N=CNS2(=O)=O [Chlorothiazide] — higher, 0.268 ± 0.0056
- CN(C)CCc1c[nH]c2ccc(Cn3cncn3)cc12 [Rizatriptan benzoate] — within error, 0.258 ± 0.00081
- Nc1ncn(C2OC(CO)C(O)C2O)c(=O)n1 (configuration not stated) [Azacytidine-5] — lower, 0.0449 ± 0.0005
- CC(=O)N[C@@H](CC(=O)N[C@@H](CCC(=O)O)C(=O)O)C(=O)O [Spaglumic acid] — higher, 0.284 ± 0.015
- Cc1c(NC(=O)c2cccnc2)c(=O)n(-c2ccccc2)n1C [Nifenazone] — higher, 0.27 ± 0.0045
- CC(C)NCC(O)COc1ccc(CCOCC2CC2)cc1 (configuration not stated) [Betaxolol hydrochloride] — within error, 0.26 ± 0.0051

Same assay, conditions: arabinose 100000 nM; compound 0.1 mM; raw OD600 reference: median of DMSO wells 0.201, cell-free background 0.041

Point of comparison: Cc1ccccc1C(OCCN(C)C)c1ccccc1 (configuration not stated) [Orphenadrine hydrochloride], growth 0.189 ± 0.0084. Against it:
- CCCCN(CCCC)CCC(O)c1cc2c(Cl)cc(Cl)cc2c2cc(C(F)(F)F)ccc12 (configuration not stated) [Halofantrine hydrochloride] — within error, 0.2 ± 0.014
- CO[C@@H]1[C@@H](O[C@@H]2O[C@H](C)[C@@H](O[C@H]3C[C@@](C)(O)[C@@H](OC(=O)CC(C)C)[C@H](C)O3)[C@H](N(C)C)[C@H]2O)[C@@H](CC=O)C[C@@H](C)[C@@H](O)/C=C/C=C/C[C@@H](C)OC(=O)C[C@H]1OC(C)=O [Josamycin] — lower, 0.04147 ± 0.00015
- O=C(NCC1CCCCN1)c1cc(OCC(F)(F)F)ccc1OCC(F)(F)F (configuration not stated) [Flecainide acetate] — within error, 0.188 ± 0.0093
- C[C@]12CC[C@@H]3c4ccc(O)cc4C[C@@H](CCCCCCCCC[S+]([O-])CCCC(F)(F)C(F)(F)F)[C@H]3[C@@H]1CC[C@@H]2O (some centres not stated) [Fulvestrant] — within error, 0.195 ± 0.017

Reference: the supplement of paper PMC9262897, “Low-cost anti-mycobacterial drug discovery using engineered E. coli” (Nature Communications, 2022)
